# According to PubChem BioAssay (NCATS):
# Inconclusive results are not listed. Activity calls are given as the source filed them. Calls follow the shape of the full dose curve.
# Test: S16 Schwann cell PMP22 intronic element beta-lactamase assay (AID 624044);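 also: 0% = DMSO and -100% = potassium clavulanate positive control; nearly all actives have a fitted effect of over 15% in size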
# Conditions: S16 rat Schwann cells, PMP22 element beta-lactamase FRET, 24 h; series mostly up to 38.3 µM; ratio activity, negative = inhibition: at the top concentration
# Method in brief: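 Rat S16 Schwann cells with beta-Lac driven by a PMP22 intronic element, compound-treated 24 h at 37 °C. LiveBLAzer FRET B/G read: 460 nm normalized to potassium clavulanate vs DMSO; 535 nm FRET as viability; concentration-effect curves classified.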
row,SMILES,"ratio activity, negative = inhibition"
1,Clc1cccc(SC2CCNCC2)n1,-5.69% (inactive)
2,O=C1Nc2ccc(Cl)cc2C(c2ccccc2Cl)=NC1O (configuration not stated),1.12% (inactive)
3,O=C1OC(c2ccc(O)c(S(=O)(=O)O)c2)(c2ccc(O)c(S(=O)(=O)O)c2)c2c(Br)c(Br)c(Br)c(Br)c21,6.43% (inactive)
4,CC(C)=CC1C(C(=O)OCN2C(=O)C3=C(CCCC3)C2=O)C1(C)C (configuration not stated),2.41% (inactive)
5,CCOP(=S)(OCC)Oc1ccc2c(C)c(Cl)c(=O)oc2c1,-9.56% (inactive)
6,COP(=S)(OC)SCN1C(=O)c2ccccc2C1=O,-3.67% (inactive)
7,Nc1ccc([As](=O)(O)O)cc1,-5.25% (inactive)
8,Clc1ccc2c(c1)C(c1ccccc1)=NCc1nncn1-2,-6.8% (inactive)
9,O=C1c2ccccc2C(=O)C1C(=O)C(c1ccccc1)c1ccccc1,-7.28% (inactive)
10,Cc1nnc2n1-c1ccc(Cl)cc1C(c1ccccc1Cl)=NC2,1.14% (inactive)
11,Cc1nnc2n1-c1ccc(Cl)cc1C(c1ccccc1)=NC2,-34.7% (inactive)
12,Clc1ccc(C(c2ccc(Cl)cc2)C(Cl)(Cl)Cl)cc1,-5.49% (inactive)
13,C[C@]12CCC(=O)C=C1CC[C@@H]1[C@@H]2CC[C@]2(C)C(=O)CC[C@@H]12,-1.27% (inactive)
14,C[C@]12CC[C@@H]3c4ccc(OC(=O)N(CCCl)CCCl)cc4CC[C@H]3[C@@H]1CC[C@@H]2O,5.77% (inactive)
15,O=C1Nc2ccc(Cl)cc2C(c2ccccc2)=NC1O (configuration not stated),-0.354% (inactive)
16,CN1C(=O)C(O)N=C(c2ccccc2)c2cc(Cl)ccc21 (configuration not stated),0.531% (inactive)
17,NC(=O)c1cc([N+](=O)[O-])cc([N+](=O)[O-])c1,3.01% (inactive)
18,COP(=S)(OC)Oc1ccc(SC)c(C)c1,-1.3% (inactive)
19,O=C(Nc1ccc(Br)cc1)c1cc(Br)cc(Br)c1O,0.295% (inactive)
20,O=C(N/N=C/c1ccc([N+](=O)[O-])o1)c1cc([N+](=O)[O-])cc([N+](=O)[O-])c1O,9.12% (inactive)
21,O=C1CN=C(c2ccccc2)c2cc([N+](=O)[O-])ccc2N1,-4.49% (inactive)
22,CCCCCCCCCC(=O)O[C@H]1CC[C@H]2[C@@H]3CCC4=CC(=O)CC[C@@H]4[C@H]3CC[C@]12C,2.3% (inactive)
